What all share (assay): DAPPL (digital affinity profiling via proximity ligation, sequencing); 10 mM Tris-HCl pH 7.5, 50 mM NaCl, 1 mM DTT, 4% glycerol, room temperature, 30 min; GST-TFs on glutathione beads, 16-mer random dsDNA library, 0.1% formaldehyde crosslink after washing; high values mean tight binding
For one test, the target named is T1, FLI1 (Homo sapiens, UniProt Q01543 1-452).
T1 sequence: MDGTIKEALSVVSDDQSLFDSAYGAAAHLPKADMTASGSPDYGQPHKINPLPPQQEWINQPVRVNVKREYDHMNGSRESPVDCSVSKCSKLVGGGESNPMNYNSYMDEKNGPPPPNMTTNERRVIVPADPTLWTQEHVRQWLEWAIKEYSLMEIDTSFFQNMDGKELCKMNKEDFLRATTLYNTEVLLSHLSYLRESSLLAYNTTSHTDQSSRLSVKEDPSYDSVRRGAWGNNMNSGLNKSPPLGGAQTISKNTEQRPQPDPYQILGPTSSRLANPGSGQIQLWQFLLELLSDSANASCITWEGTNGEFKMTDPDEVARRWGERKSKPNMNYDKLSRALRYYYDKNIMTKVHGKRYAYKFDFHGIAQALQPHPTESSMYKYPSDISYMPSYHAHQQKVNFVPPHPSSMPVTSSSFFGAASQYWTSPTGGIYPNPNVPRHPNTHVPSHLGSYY
As to conditions: protein: recombinant; tags: N-terminal GST; dsDNA, one strand shown. The procedure, abridged: (§1)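 Each value of binding signal is a hexamer's read frequency for a factor divided by the same hexamer's frequency in the tag-only sample. Barcoded, bead-captured GST fusions of human transcription factors made in yeast were pooled with that sample and incubated with 200 nmole of a random double-stranded 16-mer DNA library in Tris/NaCl/DTT/glycerol buffer at room temperature for 30 min. Washing, 0.1% formaldehyde crosslinking, proximity ligation, PCR and Illumina NextSeq500 sequencing followed.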

The target of another test is T2, ELK1 (Homo sapiens, UniProt P19419 1-428).
T2 sequence: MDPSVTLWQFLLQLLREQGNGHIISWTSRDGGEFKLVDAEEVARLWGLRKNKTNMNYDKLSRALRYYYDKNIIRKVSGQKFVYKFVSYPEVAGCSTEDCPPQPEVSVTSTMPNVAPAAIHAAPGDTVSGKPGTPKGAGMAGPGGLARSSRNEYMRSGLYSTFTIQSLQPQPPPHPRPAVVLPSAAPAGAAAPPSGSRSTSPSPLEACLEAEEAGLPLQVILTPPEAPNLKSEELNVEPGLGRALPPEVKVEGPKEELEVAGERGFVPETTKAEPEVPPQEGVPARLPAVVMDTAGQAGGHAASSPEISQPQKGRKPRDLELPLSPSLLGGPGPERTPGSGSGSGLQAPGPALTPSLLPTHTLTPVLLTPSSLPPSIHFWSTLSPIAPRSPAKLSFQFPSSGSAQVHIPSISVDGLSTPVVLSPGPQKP
As to conditions: protein: recombinant; tags: N-terminal GST; dsDNA, one strand shown. The procedure, abridged:
as §1

A further test concerns the target T3, GABPA (Homo sapiens, UniProt Q06546 1-454).
T3 sequence: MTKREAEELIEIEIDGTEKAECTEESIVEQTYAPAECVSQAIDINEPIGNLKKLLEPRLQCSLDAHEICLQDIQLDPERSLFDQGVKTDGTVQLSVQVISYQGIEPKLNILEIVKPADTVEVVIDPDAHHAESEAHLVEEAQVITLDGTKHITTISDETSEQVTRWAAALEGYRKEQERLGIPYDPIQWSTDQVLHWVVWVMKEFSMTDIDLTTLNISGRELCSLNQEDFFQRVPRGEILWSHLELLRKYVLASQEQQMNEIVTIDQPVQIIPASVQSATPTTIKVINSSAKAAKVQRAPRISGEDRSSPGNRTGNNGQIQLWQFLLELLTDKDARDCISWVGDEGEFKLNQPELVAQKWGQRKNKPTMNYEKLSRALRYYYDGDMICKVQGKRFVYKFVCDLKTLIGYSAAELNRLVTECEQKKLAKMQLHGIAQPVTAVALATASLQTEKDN
As to conditions: protein: recombinant; tags: N-terminal GST; dsDNA, one strand shown. In outline: as §1

The target of another test is T4, ERG (Homo sapiens, UniProt P11308 1-479).
T4 sequence: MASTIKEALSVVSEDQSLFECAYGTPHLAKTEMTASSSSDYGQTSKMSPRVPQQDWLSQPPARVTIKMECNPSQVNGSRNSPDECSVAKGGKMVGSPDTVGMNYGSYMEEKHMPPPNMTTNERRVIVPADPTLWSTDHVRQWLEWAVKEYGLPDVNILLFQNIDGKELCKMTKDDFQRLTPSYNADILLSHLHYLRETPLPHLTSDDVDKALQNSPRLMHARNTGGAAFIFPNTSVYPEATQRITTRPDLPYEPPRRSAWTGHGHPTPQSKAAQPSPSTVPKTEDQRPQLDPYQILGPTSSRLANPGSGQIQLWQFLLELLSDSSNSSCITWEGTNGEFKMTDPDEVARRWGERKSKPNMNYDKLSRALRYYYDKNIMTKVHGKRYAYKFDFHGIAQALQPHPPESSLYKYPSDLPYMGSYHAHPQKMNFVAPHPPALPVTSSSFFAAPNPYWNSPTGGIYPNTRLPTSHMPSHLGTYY
As to conditions: protein: recombinant; tags: N-terminal GST; dsDNA, one strand shown. In outline:
as §1

Another test deals with T5, EHF (Homo sapiens, UniProt Q9NZC4 1-300).
T5 sequence: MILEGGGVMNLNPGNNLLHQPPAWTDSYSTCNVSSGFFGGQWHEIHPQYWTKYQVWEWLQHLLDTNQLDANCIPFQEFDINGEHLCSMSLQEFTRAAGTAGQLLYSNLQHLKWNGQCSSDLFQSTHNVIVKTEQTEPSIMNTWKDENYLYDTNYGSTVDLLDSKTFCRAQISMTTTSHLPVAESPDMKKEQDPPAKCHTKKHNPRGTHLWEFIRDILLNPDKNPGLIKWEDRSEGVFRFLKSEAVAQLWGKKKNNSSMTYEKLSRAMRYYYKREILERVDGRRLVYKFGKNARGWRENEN
As to conditions: protein: recombinant; tags: N-terminal GST; dsDNA, one strand shown. In outline:
as §1

A further test addresses SPI1 (Homo sapiens, UniProt P17947 1-270). As to conditions: protein: recombinant; tags: N-terminal GST; dsDNA, one strand shown. The procedure, abridged:
as §1

A further test addresses SPIB (Homo sapiens, UniProt Q01892 1-262). As to conditions: protein: recombinant; tags: N-terminal GST; dsDNA, one strand shown. The procedure, abridged:
as §1

The target in a further test is T6, ELK3 (Homo sapiens, UniProt P41970 1-407).
T6 sequence: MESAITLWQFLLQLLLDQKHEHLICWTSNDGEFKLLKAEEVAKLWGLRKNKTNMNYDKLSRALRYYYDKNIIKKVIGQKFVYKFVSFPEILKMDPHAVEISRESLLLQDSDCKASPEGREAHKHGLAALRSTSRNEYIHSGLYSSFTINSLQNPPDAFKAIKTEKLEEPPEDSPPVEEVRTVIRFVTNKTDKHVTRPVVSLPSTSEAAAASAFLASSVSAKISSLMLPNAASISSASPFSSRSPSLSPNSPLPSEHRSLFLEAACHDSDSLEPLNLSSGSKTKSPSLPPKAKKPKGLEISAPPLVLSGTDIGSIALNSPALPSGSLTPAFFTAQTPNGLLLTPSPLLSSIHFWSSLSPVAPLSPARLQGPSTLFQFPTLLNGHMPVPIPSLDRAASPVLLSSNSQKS
As to conditions: protein: recombinant; tags: N-terminal GST; dsDNA, one strand shown. In outline: as §1

In a further test the target is T7, FEV (Homo sapiens, UniProt Q99581 1-238).
T7 sequence: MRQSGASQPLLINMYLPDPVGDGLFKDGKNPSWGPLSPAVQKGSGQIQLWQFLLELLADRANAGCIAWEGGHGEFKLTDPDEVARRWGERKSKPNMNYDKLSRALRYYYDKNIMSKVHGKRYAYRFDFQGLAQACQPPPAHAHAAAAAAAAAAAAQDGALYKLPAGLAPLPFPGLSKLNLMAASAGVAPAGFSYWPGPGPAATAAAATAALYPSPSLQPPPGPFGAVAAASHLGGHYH
As to conditions: protein: recombinant; tags: N-terminal GST; dsDNA, one strand shown. In outline: as §1

The target of the next test is ETV5 (Homo sapiens, UniProt P41161 1-510). As to conditions: protein: recombinant; tags: N-terminal GST; dsDNA, one strand shown. In outline: as §1
In a further test the target is HSF1 (Homo sapiens, UniProt Q00613 1-529). As to conditions: protein: recombinant; tags: N-terminal GST; chain copies: 3; dsDNA, one strand shown. The procedure, abridged: as §1
The next test addresses ELF4 (Homo sapiens, UniProt Q99607 1-663). As to conditions: protein: recombinant; tags: N-terminal GST; dsDNA, one strand shown. The procedure, abridged:
as §1

In another test the target is T8, ELK4 (Homo sapiens, UniProt P28324-2 1-405).
T8 sequence: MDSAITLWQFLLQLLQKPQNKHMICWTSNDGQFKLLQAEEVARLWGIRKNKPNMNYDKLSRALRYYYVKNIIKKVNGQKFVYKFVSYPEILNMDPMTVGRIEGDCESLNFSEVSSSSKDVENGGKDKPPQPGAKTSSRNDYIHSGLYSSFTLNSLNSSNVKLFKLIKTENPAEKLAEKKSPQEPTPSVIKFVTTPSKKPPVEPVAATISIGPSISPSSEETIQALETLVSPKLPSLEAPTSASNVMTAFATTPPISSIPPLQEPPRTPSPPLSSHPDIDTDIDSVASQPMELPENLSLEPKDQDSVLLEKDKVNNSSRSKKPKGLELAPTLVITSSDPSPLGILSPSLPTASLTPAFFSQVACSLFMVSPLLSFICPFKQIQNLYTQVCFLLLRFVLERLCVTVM
As to conditions: protein: recombinant; tags: N-terminal GST; dsDNA, one strand shown. The procedure, abridged:
as §1

A further test concerns the target T9, ETV2 (Homo sapiens, UniProt O00321 1-342).
T9 sequence: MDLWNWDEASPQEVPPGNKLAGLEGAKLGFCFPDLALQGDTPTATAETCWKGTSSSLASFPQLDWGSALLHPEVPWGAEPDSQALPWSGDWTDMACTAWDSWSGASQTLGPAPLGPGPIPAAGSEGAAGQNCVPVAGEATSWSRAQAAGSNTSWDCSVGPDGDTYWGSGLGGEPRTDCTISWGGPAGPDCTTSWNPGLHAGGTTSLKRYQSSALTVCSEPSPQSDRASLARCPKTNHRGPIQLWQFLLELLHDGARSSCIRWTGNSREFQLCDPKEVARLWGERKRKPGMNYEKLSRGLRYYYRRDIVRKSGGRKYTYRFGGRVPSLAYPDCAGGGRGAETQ
As to conditions: protein: recombinant; tags: N-terminal GST; dsDNA, one strand shown. In outline:
as §1

A further test deals with T10, ELF3 (Homo sapiens, UniProt P78545 1-371).
T10 sequence: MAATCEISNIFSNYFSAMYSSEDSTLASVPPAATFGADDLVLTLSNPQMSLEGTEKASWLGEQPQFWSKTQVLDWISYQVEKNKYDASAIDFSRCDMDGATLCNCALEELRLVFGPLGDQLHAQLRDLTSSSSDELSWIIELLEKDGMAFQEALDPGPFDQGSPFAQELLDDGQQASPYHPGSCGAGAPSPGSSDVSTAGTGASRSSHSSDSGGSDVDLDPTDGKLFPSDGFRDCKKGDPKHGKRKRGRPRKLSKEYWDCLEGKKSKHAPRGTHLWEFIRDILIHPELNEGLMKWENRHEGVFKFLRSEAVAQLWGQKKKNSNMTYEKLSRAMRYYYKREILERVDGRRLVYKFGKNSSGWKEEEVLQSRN
As to conditions: protein: recombinant; tags: N-terminal GST; dsDNA, one strand shown. In outline:
as §1

Another test has as its target CRX (Homo sapiens, UniProt O43186 1-299). As to conditions: protein: recombinant; tags: N-terminal GST; dsDNA, one strand shown. In outline: as §1
The target in another test is ETV1 (Homo sapiens, UniProt P50549 1-477). As to conditions: protein: recombinant; tags: N-terminal GST; dsDNA, one strand shown. In outline:
as §1

Binding signal data for one sequence are collected here from paper PMC7862700, “An all-to-all approach to the identification of sequence-specific readers for epigenetic DNA modifications on cytosine”.

Sequence of SPIB (Q01892 whole entry): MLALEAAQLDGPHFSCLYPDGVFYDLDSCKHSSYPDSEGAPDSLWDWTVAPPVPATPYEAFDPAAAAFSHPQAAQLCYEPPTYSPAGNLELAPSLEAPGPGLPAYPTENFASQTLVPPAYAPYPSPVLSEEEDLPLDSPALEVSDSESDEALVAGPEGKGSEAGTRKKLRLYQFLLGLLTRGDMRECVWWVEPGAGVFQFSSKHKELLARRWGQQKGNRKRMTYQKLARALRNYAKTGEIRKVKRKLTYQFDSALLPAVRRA
Sequence of ETV5 (P41161 whole entry): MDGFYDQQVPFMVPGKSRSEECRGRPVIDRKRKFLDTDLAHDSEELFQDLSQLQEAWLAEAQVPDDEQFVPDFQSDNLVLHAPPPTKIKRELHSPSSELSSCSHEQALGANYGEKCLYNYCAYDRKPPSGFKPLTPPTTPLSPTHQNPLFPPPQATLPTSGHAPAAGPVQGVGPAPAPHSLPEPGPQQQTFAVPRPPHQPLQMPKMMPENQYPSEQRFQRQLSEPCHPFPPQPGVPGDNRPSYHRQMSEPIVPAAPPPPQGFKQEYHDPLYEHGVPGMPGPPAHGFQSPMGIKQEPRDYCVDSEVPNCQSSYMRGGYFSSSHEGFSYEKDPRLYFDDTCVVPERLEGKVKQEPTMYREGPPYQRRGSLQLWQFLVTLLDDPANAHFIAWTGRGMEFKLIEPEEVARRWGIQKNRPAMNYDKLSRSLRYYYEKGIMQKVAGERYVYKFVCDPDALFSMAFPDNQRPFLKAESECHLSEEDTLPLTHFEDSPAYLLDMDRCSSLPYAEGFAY
Sequence of CRX (O43186 whole entry): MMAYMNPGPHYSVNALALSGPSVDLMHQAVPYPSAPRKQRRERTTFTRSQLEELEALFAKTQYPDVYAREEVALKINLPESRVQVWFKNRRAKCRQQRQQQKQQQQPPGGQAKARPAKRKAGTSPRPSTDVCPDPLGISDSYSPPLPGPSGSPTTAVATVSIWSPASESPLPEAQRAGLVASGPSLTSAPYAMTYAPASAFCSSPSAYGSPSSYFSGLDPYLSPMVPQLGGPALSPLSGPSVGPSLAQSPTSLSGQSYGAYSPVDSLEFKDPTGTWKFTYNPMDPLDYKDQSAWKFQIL
Sequence of ETV1 (P50549 whole entry): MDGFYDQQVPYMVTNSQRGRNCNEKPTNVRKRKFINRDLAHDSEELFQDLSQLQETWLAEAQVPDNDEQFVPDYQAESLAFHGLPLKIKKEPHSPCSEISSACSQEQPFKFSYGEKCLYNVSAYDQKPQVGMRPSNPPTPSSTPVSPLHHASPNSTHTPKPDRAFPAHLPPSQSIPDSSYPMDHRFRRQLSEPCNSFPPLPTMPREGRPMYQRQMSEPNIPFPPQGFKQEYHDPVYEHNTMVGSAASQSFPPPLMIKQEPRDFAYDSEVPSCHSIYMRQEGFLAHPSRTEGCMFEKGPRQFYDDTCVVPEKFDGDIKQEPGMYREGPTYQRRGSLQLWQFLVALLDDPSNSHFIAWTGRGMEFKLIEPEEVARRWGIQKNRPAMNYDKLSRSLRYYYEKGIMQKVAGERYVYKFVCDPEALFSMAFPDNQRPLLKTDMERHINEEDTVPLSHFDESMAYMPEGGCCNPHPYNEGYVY
Sequence of ELF4 (Q99607 whole entry): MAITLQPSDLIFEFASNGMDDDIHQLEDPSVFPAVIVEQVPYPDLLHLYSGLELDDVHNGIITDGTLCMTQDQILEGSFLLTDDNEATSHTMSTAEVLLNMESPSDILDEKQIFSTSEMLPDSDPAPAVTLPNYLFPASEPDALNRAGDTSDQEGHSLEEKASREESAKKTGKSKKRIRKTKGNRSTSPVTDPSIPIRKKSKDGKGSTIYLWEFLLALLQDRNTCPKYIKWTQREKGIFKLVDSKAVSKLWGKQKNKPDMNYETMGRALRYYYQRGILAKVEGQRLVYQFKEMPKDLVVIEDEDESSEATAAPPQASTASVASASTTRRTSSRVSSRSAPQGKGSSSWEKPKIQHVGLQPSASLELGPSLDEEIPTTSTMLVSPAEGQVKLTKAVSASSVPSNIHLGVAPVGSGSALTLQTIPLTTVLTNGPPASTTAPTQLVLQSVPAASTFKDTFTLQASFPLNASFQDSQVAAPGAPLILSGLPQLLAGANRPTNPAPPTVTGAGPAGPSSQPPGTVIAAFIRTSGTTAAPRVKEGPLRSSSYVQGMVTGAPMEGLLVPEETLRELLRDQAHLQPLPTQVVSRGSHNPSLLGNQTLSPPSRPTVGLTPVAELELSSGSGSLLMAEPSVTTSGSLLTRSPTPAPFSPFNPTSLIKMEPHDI
Sequence of HSF1 (Q00613 whole entry): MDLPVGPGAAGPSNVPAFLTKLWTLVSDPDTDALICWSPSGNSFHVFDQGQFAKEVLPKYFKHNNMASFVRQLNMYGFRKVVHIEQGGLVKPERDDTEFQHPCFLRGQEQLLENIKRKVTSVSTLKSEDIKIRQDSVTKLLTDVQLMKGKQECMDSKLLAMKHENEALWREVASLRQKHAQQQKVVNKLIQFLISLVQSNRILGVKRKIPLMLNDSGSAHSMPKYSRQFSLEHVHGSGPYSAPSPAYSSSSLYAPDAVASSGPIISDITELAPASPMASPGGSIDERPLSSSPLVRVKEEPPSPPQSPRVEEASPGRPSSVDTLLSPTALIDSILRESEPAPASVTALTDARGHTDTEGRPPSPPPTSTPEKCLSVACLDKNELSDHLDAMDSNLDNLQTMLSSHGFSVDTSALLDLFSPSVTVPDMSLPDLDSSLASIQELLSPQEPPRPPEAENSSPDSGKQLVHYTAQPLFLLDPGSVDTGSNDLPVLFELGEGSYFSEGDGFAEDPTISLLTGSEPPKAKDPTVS

As to TTTAGG, the binding signal in the test with FLI1 is 1.05 fold enrichment (6-mer frequency, TF over GST control); in the test with ELK1 it was 1.12 fold enrichment (6-mer frequency, TF over GST control); with GABPA it was 1.11 fold enrichment (6-mer frequency, TF over GST control); with ERG it was 1.08 fold enrichment (6-mer frequency, TF over GST control); in the test with EHF, 1.06 fold enrichment (6-mer frequency, TF over GST control); with SPI1, 1.08 fold enrichment (6-mer frequency, TF over GST control). In addition, the binding signal in the test with SPIB was 1.15 fold enrichment (6-mer frequency, TF over GST control); in the test with ELK3, 1.07 fold enrichment (6-mer frequency, TF over GST control); with FEV, 1.09 fold enrichment (6-mer frequency, TF over GST control); with ETV5, 1.06 fold enrichment (6-mer frequency, TF over GST control); with HSF1 it was 1.25 fold enrichment (6-mer frequency, TF over GST control); in the test with ELF4, 1.05 fold enrichment (6-mer frequency, TF over GST control). Also, the binding signal in the test with ELK4 is 1.11 fold enrichment (6-mer frequency, TF over GST control); with ETV2, 1.09 fold enrichment (6-mer frequency, TF over GST control); with ELF3 it was 1.09 fold enrichment (6-mer frequency, TF over GST control); with CRX, 1.5 fold enrichment (6-mer frequency, TF over GST control); with ETV1, 1.13 fold enrichment (6-mer frequency, TF over GST control).
